In PubChem BioAssay AID2284159 (EPA ToxCast):
Active and inactive are the calls of the source. The calls were made as follows: active = hit-call score of the fitted dose curve at least 0.9, where 1 is the maximum; inactive = score below 0.9.

These molecules were tested against human Dopamine Receptor D2L, DRD2 (gene 1813) (UniProt P14416) (assay: ERF_FR_GPCR_hDRD2: Eurofins (ERF) G Protein-Coupled Receptor (GPCR) Radioligand Binding LeadHunter Assay for human Dopamine Receptor D2L Antagonism).
Protocol: ERF_FR_GPCR_hDRD2 is a biochemical, single-readout assay that uses extracted gene-proteins in a cell-free assay. Measurements were taken 1 hour after chemical dosing in a 96-well plate. See D2L Human Dopamine GPCR Binding (Antagonist Radioligand) Assay, Cerep.ERF_FR_GPCR_hDRD2 is an assay component calculated from the ERF_FR_GPCR_hDRD2 assay. It is designed to measure radioligand binding using a type of binding reporter as detected by scintillation counting with radiometry technology.Data from the assay component ERF_FR_GPCR_hDRD2 was analyzed at the assay endpoint, ERF_FR_GPCR_hDRD2, in the positive analysis fitting direction relative to DMSO as the negative control and baseline of activity. Using a type of binding reporter, loss-of-signal activity can be used to understand changes in binding as they relate to gene DRD2. To generalize the intended target to other relatable targets, this assay endpoint is annotated to the gpcr intended target family, where the subfamily is dopamine.
Human cells are incubated for 60 minutes at room temprature with [3H]methyl-spiperone ligand (0.3 nM) and Butaclamol as control inhibitor.Test Sample Requirements: Minimum for 1) Screen: 60 ul of 10 mM stock -OR- 1 mg (pre-weighed) for 10 uM final testing. 2) Dose Response: 90 ul of 10 mM stock -OR- 1 mg (pre-weighed) for a top concentration at 10 uM.

Chain of human Dopamine Receptor D2L, DRD2 (gene 1813) (P14416 whole entry, looked up): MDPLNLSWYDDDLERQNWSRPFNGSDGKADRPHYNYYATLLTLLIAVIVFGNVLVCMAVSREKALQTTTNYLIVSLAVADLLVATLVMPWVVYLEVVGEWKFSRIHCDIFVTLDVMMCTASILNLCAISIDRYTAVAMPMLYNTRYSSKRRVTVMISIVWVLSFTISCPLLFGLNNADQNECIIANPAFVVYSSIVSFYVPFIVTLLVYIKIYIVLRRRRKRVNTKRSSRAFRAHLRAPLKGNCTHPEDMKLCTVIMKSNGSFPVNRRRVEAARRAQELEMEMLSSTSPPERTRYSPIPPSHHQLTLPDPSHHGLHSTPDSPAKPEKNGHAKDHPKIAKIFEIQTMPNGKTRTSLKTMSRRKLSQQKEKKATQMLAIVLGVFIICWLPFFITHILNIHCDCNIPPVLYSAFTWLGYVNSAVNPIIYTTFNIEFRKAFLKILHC

| Structure (SMILES) | AC50 |
| --- | --- |
| O=C(/C=C/c1ccc(O)cc1)CC(=O)/C=C/c1ccc(O)cc1 | 1.55 µM (active) |
